Assay results reported in PubChem BioAssay AID1049 (The Scripps Research Institute Molecular Screening Center, 2008).
About 780 (0.39%) of roughly 200,000 compounds were called active. The list comes from a sample in which actives are over-represented; it also holds similar structures and randomly drawn compounds. Values without a mark were called inactive. Rule as the data show it: active = TR-FRET ratio above about 2000; inactive = the rest.

Experiment: detection-format interference in TR-FRET ratio – biochemical, artefact control for PPARgamma SRC-2 agonist project, primary screen (AID 1049)
Conditions: TR-FRET artefact counter-screen; at 8 µM; hits give high values
In the case of `Cc1ccc(CNC(=O)COc2ccc3c(c2)CCC3)cc1`, the TR-FRET ratio is reported as 1560. In the case of `Fc1ccc(COc2cccc(-c3n[nH]c(=S)o3)c2)cc1`, the TR-FRET ratio is reported as 2890 (active). `CCN1CCC2(CCN(Cc3cn[nH]c3-c3ccc(OC)c(F)c3)C2)C1` (configuration not stated) showed a TR-FRET ratio of 1730. In the case of `CC(Sc1nnnn1C)C(=O)NC(=O)NC1CCCCC1` (configuration not stated), the TR-FRET ratio is reported as 1580. With `Cc1nc(-c2ccccc2)sc1-c1nc(-c2ccccc2)ncc1S(=O)(=O)c1ccccc1` the TR-FRET ratio was 1980 (active). `O=C(/C=C/Nc1ccccc1OC(F)(F)F)C(F)(F)F` showed a TR-FRET ratio of 1490. Work on `C/C(CC(=O)NC(C)(C)C)=N\NC(=O)c1ccco1` yielded a TR-FRET ratio of 1540. With `CC1Cc2ccccc2N1C(=O)c1cc2sccc2n1Cc1ccccc1` (configuration not stated) the TR-FRET ratio was 1970 (active). `Cc1cccc(OCc2ccc(C(=O)Nc3ccc(F)cc3)cc2)c1` gave a TR-FRET ratio of 1560. In the case of `O=C(CSc1cccc2cccnc12)N/N=C/c1cccnc1`, the TR-FRET ratio is reported as 2120 (active). Work on `Cc1cccc(N2CCN(C(=O)c3cccc(S(=O)(=O)N4CCc5ccccc5C4)c3)CC2C)c1` (configuration not stated) yielded a TR-FRET ratio of 1420. Molecule `CC(=O)Oc1ccc2c(C)c(CC(C)O)c(=O)oc2c1` (configuration not stated) has a TR-FRET ratio of 1440. `Cc1ccccc1-c1n[nH]c(=S)n1C` gave a TR-FRET ratio of 1570. For `Brc1ccc(C2CC(c3ccccc3)=Nc3ccccc3N2)cc1` (configuration not stated), the TR-FRET ratio was 1550. Work on `CCCCCC(O)c1cccc(OCc2ccc3ccccc3n2)c1` (configuration not stated) yielded a TR-FRET ratio of 1460. Molecule `CN(Cc1cccc2ncccc12)C(=O)CC1C(=O)NCCN1Cc1ccc(F)cc1` (configuration not stated) has a TR-FRET ratio of 1420. Molecule `Cc1ccc(CN(Cc2cccnc2)C(=S)Nc2cccc(Cl)c2C)cc1` has a TR-FRET ratio of 1420. With `Cc1cc(OCCCN2CCN(Cc3ccccc3)CC2)ccc1[N+](=O)[O-]` the TR-FRET ratio was 2000 (active). Work on `COc1ccc(NC(=O)CN2C(=O)CSC2=O)cc1` yielded a TR-FRET ratio of 1580. In the case of `O=C(O)Cc1sc(-c2ccc(C(=O)O)cc2)nc1-c1ccccc1`, the TR-FRET ratio is reported as 1800. In the case of `CC(=O)c1ccc(-n2nnnc2SCC(=O)N2CCN(C(=O)c3ccco3)CC2)cc1`, the TR-FRET ratio is reported as 1580. For `Cc1ccc(/C=N\n2c(-c3ccccc3)n[nH]c2=S)s1`, the TR-FRET ratio was 1450. For `O=C(Nc1cccc(CCc2ccccn2)c1)c1ccc(Cl)cc1`, the TR-FRET ratio was 1410. Molecule `Cc1cc(NC(=O)CSc2nnc(Nc3ccccc3F)s2)no1` has a TR-FRET ratio of 1500. In the case of `Cc1nc2ccccc2n1CC(=O)N/N=C/c1cccnc1`, the TR-FRET ratio is reported as 1640. For `COc1ccc(Cc2nnc(NC(=O)Cc3cccs3)s2)cc1`, the TR-FRET ratio was 1330. `CC(C)(C)N(CC#CCC(O)(c1ccccc1)C1CCCC1)CCO` (configuration not stated) gave a TR-FRET ratio of 1230.
